A selection: hits, their analogues and other compounds. The true share with any hit is near 2.5%.
PAX8 inh HTS = inhibitors of PAX8 transcriptional activity in RMG-I cells. RMG-I TPO-luciferase reporter, SteadyGlo, 24 h. inhibition, % at 12.6 µM. 1.2% of 360,000 active;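 active = mean replicate inhibition at least 60% with every replicate also reaching 60%; inconclusive = only one of the two criteria is met; inactive = mean below 60% and not all replicates reaching 60%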;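 note: luciferase light reporting Pax8 driven TPO promoter activity; plate controls were median of neutral control wells for no effect and mitoxantrone controls for full effect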
GAA850 FXN act = increases GAA850 frataxin promoter reporter activity | HEK293 lucGAA850 FXN promoter luciferase reporter, 24 h; percent of 10 µM SAHA response | activation, % at 6 µM | 0.56% of 360,000 active | AID 540364;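 active = activation above the average of all compounds screened plus 3 SD, cutoff fixed separately per campaign, cut at about 7.5% in these data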;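 note: 0% = DMSO wells and 100% = 10 µM SAHA wells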
Env fusion inh = blocks HIV Env-driven cell-cell fusion | HeLa-JRFL Env/CEM21 cell fusion, luciferase | inhibition, % at 12.3 µM | 1.1% of 360,000 active;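 active = mean replicate inhibition score of at least 50 and every replicate individually at or above 50; inconclusive = only one of the two criteria met; inactive = mean below 50 and not all replicates reaching 50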;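 note: 0% = plate neutral controls and 100% = maraviroc near 300 nM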
EWS-Fli inh = inhibitors of EWS/Fli oncoprotein transcriptional activity; A673 NR0B1-luciferase reporter, viability-normalised; inhibition, % at 12.6 µM; 0.67% of 350,000 active;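 active = mean inhibition of at least 50% after viability correction, with every replicate also passing that limit; inconclusive = mean reaches 50% but only one of two replicates passes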;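 note: firefly luciferase signal divided by Alamar Blue viability fluorescence both relative to DMSO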
F508del corr = correctors of CFTR F508del function in bronchial epithelial cells. 0.36% of 350,000 active. activity (quench increase), % at 7.58 µM. CFBE cells, YFP halide quenching; stimulated with forskolin plus potentiator P3; % fluorescence drop versus neutral controls;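 active = mean added fluorescence quench of at least 8% versus neutral control, with both replicates also reaching 8%; inconclusive = only one of the mean or replicate conditions met; inactive = mean below 8% and not both replicates reaching 8%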;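 note: cells transiently co-express mutant CFTR-F508del with the halide-sensitive YFP; corrector assay measuring rescue of mutant channel to the surface after 24 h compound exposure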
DNA binder FP = small molecule DNA binding by fluorescence polarization; shares compounds with EWS-Fli inh; salmon sperm DNA acridine orange fluorescence polarization; AC35, µM (titrated, usually from 68 µM), for inactives: at the top dose activity change, negative = DNA binding; 2% of 640 active; AID 720586;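 active = fitted curve reaches a 35% signal fall AC35 below twice the sample's top valid tested dose, actives reach about 48 µM in these data; inactive = the rest, including activity in the rising direction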;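 note: lower polarization ratio signals compound binding to DNA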
Starred values were filed as active, the others as inactive; ? = inconclusive; / = not tested or not shown; [ ] = remark or other dose.

SMILES	PAX8 inh HTS	GAA850 FXN act	Env fusion inh	EWS-Fli inh	F508del corr	DNA binder FP
C[C@@H]1CN([C@@H](C)CO)C(=O)c2cc(NC(=O)C3CC3)ccc2O[C@@H]1CN(C)S(=O)(=O)c1ccc(F)cc1	-5	/	8[16.7 µM]	8	2	/
C[C@@H]1CCCCO[C@@H](CN(C)S(=O)(=O)c2ccc(F)cc2)[C@H](C)CN([C@@H](C)CO)C(=O)c2cc(NC(=O)Nc3ccc(C(F)(F)F)cc3)ccc2O1	41	/	?	-7	4	/
CC(C)CN(C(=O)CN1CCOCC1)c1c(N)n(CC(C)C)c(=O)[nH]c1=O	9	0	-5	61*	/	-12%
COc1ccccc1-c1ccc(OCCCN2CCC(C(O)(c3ccccc3)c3ccccc3)CC2)cc1	96*	/	97*	71*	3	-15%
CCN1CCN(/C=N/c2nc3c(s2)CCCC3)CC1	/	-10	/	57*	-3	-10%
COC(=O)C[C@@H]1CC[C@@H]2[C@@H](COc3ccc(NC(=O)Nc4cccc(Cl)c4)cc3C(=O)N2C)O1	15	/	40[16.7 µM]	77*	-2	14%
CNC(=O)C[C@@H]1CC[C@@H]2[C@@H](COc3ccc(NC(=O)Nc4cc(C)cc(C)c4)cc3C(=O)N2C)O1	-6	/	2[16.7 µM]	-7	-1	/
CCCCN=C(NNc1ccc(Br)cc1)C(=O)OCC	-2	1	-7	79*	/	-9%
O=c1c2ccccc2oc2ccc(C#CC3(O)CCCCC3)cc12	-17	-7	-143	61*	2	-9%
C[C@@H]1CCCCO[C@H](CN(C)Cc2ccc(C(=O)Nc3ccccc3N)cc2)[C@@H](C)CN([C@H](C)CO)C(=O)c2cc(NS(=O)(=O)c3ccc(F)cc3)ccc2O1	52	/	5[16.7 µM]	61*	3	-10%
CO[C@@H]1CN(C)C(=O)c2ccc(NS(C)(=O)=O)cc2OC[C@@H](C)N(S(=O)(=O)CC(F)(F)F)C[C@H]1C	/	/	6[16.7 µM]	3	0	/
C=C1C(=O)C=C[C@]2(C)C[C@@H]3OC(=O)[C@](C)(O)[C@H]3C[C@@H]12	67*	-12	-330	65*	1	15%
Cc1cc(S(=O)(=O)N2CCN=C2c2ccccc2)ccc1F	/	3	-33	/	/	/
Cc1cc(SCC(=O)c2cccs2)nc2c(C)cccc12	/	3	?	/	/	/
COCc1cc(C)nc2sc(C(=O)NCCO)c(-n3cccc3)c12	-10	1	9	61*	-3	-14%
O=C1c2ccc3c4c(ccc(c24)C(=O)N1c1cccc(O)c1)C(=O)N(c1cccc(O)c1)C3=O	30	-4	-13	60*	-5	-8%
COc1ccc(S(=O)(=O)Nc2ccc3c(c2)C(=O)N([C@@H](C)CO)C[C@H](C)[C@H](CN(C)C(=O)Nc2cccc4ccccc24)OCCCC[C@H](C)O3)cc1	10	/	25[16.7 µM]	-5	-2	/
CC(C)Oc1ccc(Br)cc1C(=O)N/N=C/c1c[nH]c2ccccc12	-14	-2	13	53*	1	-1%
Cc1ccc(/C=C2/NC(=O)N(c3ccccc3)C2=O)o1	/	5	-71	/	/	/
CCCCc1c(Cc2ccccc2)ncn1CCc1ccccc1OC	62*	/	58*	55*	6	-13%
C[C@@H]1CN([C@@H](C)CO)C(=O)c2cc(NC(=O)CCC(F)(F)F)ccc2O[C@@H](C)CCCCO[C@@H]1CN(C)Cc1ccc(C(=O)O)cc1	/	/	-2[16.7 µM]	1	1	/
O=S(=O)(Nc1cccnc1)c1cccc(C(F)(F)F)c1	/	-1	-3	/	/	/
COc1ccc(-c2cc3ccccc3cn2)cc1	-31	2	/	18	-1	/
O=C(C1CC1)N1[C@@H](CO)[C@@H]2c3ccccc3N(S(=O)(=O)c3ccccc3)C[C@@H]21	8	/	/	-3	0	/
COCc1cc(C)nc(SCC(=O)Nc2cccc(C)c2C)c1C#N	/	-1	/	8	4	/
CO[C@@H]1CN(C)C(=O)c2ccc(NS(C)(=O)=O)cc2OC[C@@H](C)N(Cc2cncnc2)C[C@@H]1C	/	/	-6[16.7 µM]	6	1	/
CO[C@@H]1CN(C)C(=O)c2ccc(NS(=O)(=O)c3ccc(Cl)cc3)cc2OC[C@H](C)N(C(=O)NC(C)C)C[C@@H]1C	/	/	/	11	-2	/
CC(=O)c1ccc(N=C2C(=O)Nc3ccccc32)cc1	6	1	-14	54*	-2	-9%

Bioassay records: PubChem BioAssay, several laboratories
